Assay results: PubChem BioAssay

Experiment: binders of probe aHhip on microarray, primary screen, stem cell growth factor project, biochemical, small-molecule microarray, fluorescence 635/667 (AID 1087);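 note: score merges spot fluorescence at 667nm with spot signal to noise ratio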
Settings: higher = more signal

Going from `CCCC[C@@H]1C[C@H]1[C@@H](NC(=O)c1cccnc1)c1ccc(-c2ccccc2)cc1` to `COC(=O)[C@]1(CCS(=O)(=O)c2ccccc2)N=C(c2ccc(OCCCO)cc2)O[C@@H]1c1ccccc1CN=[N+]=[N-]`, the composite z-score falls from -0.0074 to -0.346.

Compared with `C=CCNC(=O)[C@@H]1[C@H]2C(=O)O[C@H](c3ccccc3)[C@H](c3ccccc3)N2[C@H](c2ccc(OCCO)cc2)[C@@]12C(=O)N(C(=O)OCCOC)c1ccc(C#CC3=CCCCC3)cc12`, `COCCOC(=O)N1C(=O)[C@@]2(c3cc(C#CC4(O)CCCCCC4)ccc31)[C@H](c1ccccc1OCCO)N1[C@H](c3ccccc3)[C@H](c3ccccc3)OC(=O)[C@H]1[C@@H]2C(N)=O` is lower in composite z-score: 0.21 for the first, -0.0672 for the second.

First: CC(C)NC(=O)[C@@]1(C)c2ccccc2C(=O)N(C(C)C)[C@H]1c1ccc(CO)cc1
Second: O=C1c2ccccc2[C@](Cc2ccccc2I)(C(=O)NCc2ccccc2)[C@H](c2ccc(CO)cc2)N1C1CCCCC1
The composite z-score of the first is lower: -0.252 for the first, 0.189 for the second.

First: COC(=O)[C@@]1(Cc2ccc(OC)cc2)[C@H]2c3cc(C(=O)N(C)C)n(Cc4ccccc4)c3C[C@H]2CN1C(=O)c1ccccc1
Second: CC(C)(C)OC(=O)CC[C@]1(C(=O)N2CCOCC2)N=C(c2ccc(OCCCO)cc2)O[C@H]1c1ccccc1
The composite z-score of the first is lower: -0.0597 for the first, 0.0695 for the second.
